Compound activity deposited in PubChem BioAssay by National Center for Advancing Translational Sciences (NCATS).
Hits are enriched below; roughly 7.5% of the tested compounds scored in any of these assays.
ELG1 genotoxic – inducers of genotoxicity in HEK293T ELG1-luciferase cells | HEK293T ELG1-luciferase reporter, luminescence, 16 h | 1.3% of 330,000 active | Potency, µM (titrated, usually from 46 µM), for inactives: at the highest dose activity change, positive = activation, most hits filed as activators; further: % of control where 0% means no effect; nearly all actives have a fitted effect of over 60% in size
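ELG1-luciferase HEK293T cells, 2,000/well; compound pinned in; 16 hr, 37 °C, 5% CO2; ONE-Glo, 30 min RT; luminescence on CCD imager.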
FLuc modulator – counter-screen for miR-21 project: firefly luciferase inhibitors or activators; 6.9% of 360,000 active; P08659; purified FLuc, Km substrates, luminescence inhibition; Potency, µM (doses to about 57.5 µM), without a hit: at the highest dose activity change, negative = inhibition, actives largely listed as inhibitors;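 further: plate controls were vehicle for no effect and reference inhibitor for full effect; nearly all actives have a fitted effect of over 55% in size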
Target sequence (P08659 whole entry, looked up): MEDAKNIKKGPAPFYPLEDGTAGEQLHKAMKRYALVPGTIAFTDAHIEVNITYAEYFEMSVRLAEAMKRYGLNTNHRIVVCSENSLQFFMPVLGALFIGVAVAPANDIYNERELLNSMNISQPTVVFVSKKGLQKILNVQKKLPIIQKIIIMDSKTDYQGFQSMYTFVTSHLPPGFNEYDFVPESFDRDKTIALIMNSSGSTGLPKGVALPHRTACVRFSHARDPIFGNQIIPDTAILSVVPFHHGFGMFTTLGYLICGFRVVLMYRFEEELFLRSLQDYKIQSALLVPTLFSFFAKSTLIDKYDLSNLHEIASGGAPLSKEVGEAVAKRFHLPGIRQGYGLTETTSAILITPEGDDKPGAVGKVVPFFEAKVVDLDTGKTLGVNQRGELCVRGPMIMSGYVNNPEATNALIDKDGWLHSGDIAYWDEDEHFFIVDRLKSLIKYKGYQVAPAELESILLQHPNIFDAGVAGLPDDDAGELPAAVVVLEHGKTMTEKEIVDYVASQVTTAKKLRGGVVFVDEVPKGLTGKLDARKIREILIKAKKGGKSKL
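Biochemical qHTS of compounds, final roughly 60 µM downward over six points, against 10 nM purified firefly luciferase using Km concentrations of substrates (10 uM D-luciferin, 10 uM ATP) in Tris acetate pH 7.5 buffer; luminescence output.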
NPC1 promoter act – NPC1 promoter activation; Potency, µM (doses to about 9.22 µM), for inactives: at the top dose activation, most hits filed as activators; 2.4% of 320,000 active; Huh7 NPC1 promoter luciferase reporter, 24 h; further: % of control where 0% means no effect; nearly all actives have a fitted effect of over 60% in size
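NPC1 promoter–luciferase Huh7 cells; 24 h compound; luminescence.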
SMN2 splice enh – SMN2 splice variant enhancement; AID 1458; Potency, µM (doses to about 46.1 µM), for the others: at the highest dose activity change, positive = activation, most hits filed as activators; 2.8% of 210,000 active; HEK293 SMN2-luciferase splicing reporter, luminescence, 30-36 h; further: % of control where 0% means no effect; nearly all actives have a fitted effect of over 55% in size
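HEK293 cells carry an SMN2 […]–luciferase reporter in which exon 7 inclusion puts luciferase in frame. Cells were plated 10-12 h before compound addition, then incubated 30-36 h at 37C. ONE-Glo luminescence was read; sodium butyrate at 4.5 mM final served as control.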
Rab9 prom act – activates the Rab9 promoter. Huh7 Rab9 promoter-luciferase reporter, luminescence, 24 h. Potency, µM (series often up to 9.22 µM), without a hit: at the highest dose activation, negative = inhibition, actives largely listed as activators. 2.8% of 320,000 active; further: % of control where 0% means no effect; nearly all actives have a fitted effect of over 60% in size
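Measured in stably transfected Huh7 cells bearing a Rab9 promoter–luciferase construct: 24 h compound treatment at 37 °C, followed by luminescence detection.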
* hit, by the source's call. The call rests on the fitted dose curve; in most records, active means well fitted curve in the direction sought with a large enough effect; inconclusive means small, poorly fitted or top-dose-only effect, or another doubt; inactive means no such curve, though single readings can be large; an effect the other way counts as inactive or inconclusive. Potency means the concentration at half of the fitted maximal effect.

CC(=O)Nc1ccc(OCc2ccc3c(c2)OCO3)cc1 was read as ELG1 genotoxic inconclusive, FLuc modulator 17µM*, NPC1 promoter act 0.63µM* and Rab9 prom act 1.6µM*.
For Cc1cccc(C(=O)NC2CCCCCCC2)c1 the results were ELG1 genotoxic inconclusive, FLuc modulator 12µM*, NPC1 promoter act 4µM* and Rab9 prom act 4.5µM*.
For CCC(C)NCCCCOc1ccc(Cl)cc1C (configuration not stated) the results were ELG1 genotoxic 0%, FLuc modulator 1%, NPC1 promoter act 0%, SMN2 splice enh -22% and Rab9 prom act -6%.
`Cc1cccc(CCNC(=O)c2cccc(N3CCCC3=O)c2)c1` gave ELG1 genotoxic inconclusive, FLuc modulator 11µM*, NPC1 promoter act 1.4µM* and Rab9 prom act 2.5µM*.
COc1cccc(/C=N/n2c(C3CCCCC3)n[nH]c2=S)c1 was read as ELG1 genotoxic -13%, FLuc modulator -3%, NPC1 promoter act -1% and Rab9 prom act 0%.
`O=C(c1ccc2oc(CCc3ccccc3)nc2c1)N1CC[C@H](O)C1` gave ELG1 genotoxic inconclusive, FLuc modulator inconclusive, NPC1 promoter act 3.5µM* and Rab9 prom act 1.4µM*.
`CC1CC(C)CN(C(=O)c2cn(C)c3ccc(S(=O)(=O)N(C)C)cc3c2=O)C1` (configuration not stated) gave ELG1 genotoxic 0%, FLuc modulator -2%, NPC1 promoter act -4%, SMN2 splice enh -30% and Rab9 prom act 21%.
Screening O=C(Nc1cccnc1)c1ccc(COc2ccccc2Br)cc1 returned ELG1 genotoxic 15%, FLuc modulator inconclusive, NPC1 promoter act 0% and Rab9 prom act -2%.
O=C(Oc1ccc(-c2csnn2)cc1)C1CC1 was read as ELG1 genotoxic 0%, FLuc modulator 17µM*, NPC1 promoter act -6% and Rab9 prom act 0%.
`COc1ccccc1-c1nnc(Nc2nc3c(OC)cccc3s2)o1` gave ELG1 genotoxic 14%, FLuc modulator 2.7µM*, NPC1 promoter act -5%, SMN2 splice enh -13% and Rab9 prom act 3%.
For O=C(NNC(=S)NC1CCCCC1)c1ccc(Cl)s1 the results were ELG1 genotoxic -2%, FLuc modulator inconclusive, NPC1 promoter act 27%, SMN2 splice enh 13µM* and Rab9 prom act inconclusive.
Screening CCOc1ccc2c(c1)C(=O)c1cc(OCC(=O)O)ccc1-2 returned ELG1 genotoxic -8%, FLuc modulator 3.4µM*, NPC1 promoter act 14% and Rab9 prom act 2%.
Screening Cc1cc(NC(=O)C(C)SCC(=O)OC(C)C(=O)Nc2ccccc2C)no1 (configuration not stated) returned ELG1 genotoxic 6%, FLuc modulator 5%, NPC1 promoter act -41% and Rab9 prom act 3%.
Screening CCC1CSC(=Nc2ccc(C)cc2)N1C(=O)CN1C(=O)NC2(CCCC2)C1=O (configuration not stated) returned ELG1 genotoxic 2.6µM*, FLuc modulator 17µM*, NPC1 promoter act 0.56µM* and Rab9 prom act 0.79µM*.
Screening CCn1nc(C)c(CN2CCC(n3nccc3NC(=O)c3ccc4c(c3)OCO4)CC2)c1C returned ELG1 genotoxic -1%, FLuc modulator 4%, NPC1 promoter act 0% and Rab9 prom act 5%.
For O=C(NCc1ccco1)c1ccccc1O the results were ELG1 genotoxic 0%, FLuc modulator 2%, NPC1 promoter act 3% and Rab9 prom act 3%.
O=C(NCC(=O)N(c1cccc(F)c1)C(C(=O)NC1CCCC1)c1ccco1)c1ccco1 (configuration not stated) was read as ELG1 genotoxic 1%, FLuc modulator 3%, NPC1 promoter act -3%, SMN2 splice enh -7% and Rab9 prom act -2%.
`O=c1oc2ccccc2c(O)c1/C=N/c1ccccn1` gave ELG1 genotoxic -3%, FLuc modulator 11µM*, NPC1 promoter act -5%, SMN2 splice enh -6% and Rab9 prom act 2%.
COc1ccc(-c2c(NCCc3ccccc3)c(=O)c2=O)cc1 was read as ELG1 genotoxic 7%, FLuc modulator -1%, NPC1 promoter act -5% and Rab9 prom act 6%.
For CCSc1nnc(NC(=O)c2ccco2)s1 the results were ELG1 genotoxic inconclusive, FLuc modulator inconclusive, NPC1 promoter act 25%, SMN2 splice enh 11µM* and Rab9 prom act inconclusive.
`CC(C)Oc1ccc(C2CC(=O)N(c3ccccc3)C2=O)cc1` (configuration not stated) gave ELG1 genotoxic 10%, FLuc modulator inconclusive, NPC1 promoter act 2%, SMN2 splice enh -23% and Rab9 prom act -4%.
For COc1cc(CNc2ccc(N3CCCC3)cc2)ccc1OCc1ccccc1F the results were ELG1 genotoxic 13%, FLuc modulator inconclusive, NPC1 promoter act 13%, SMN2 splice enh 18µM* and Rab9 prom act 19%.
`CCOC(=O)[C@H]1[C@H]2COc3ccccc3[C@@H]2N2C(=O)c3cc(F)c(F)cc3NC(=O)[C@@]12C` gave ELG1 genotoxic 1%, FLuc modulator -1%, NPC1 promoter act -4% and Rab9 prom act -6%.
Screening Cc1cccc(CS(=O)(=O)Cc2ccc(C(=O)NCCCN3CCOCC3)o2)c1 returned ELG1 genotoxic 0%, FLuc modulator 0%, NPC1 promoter act -1%, SMN2 splice enh 8% and Rab9 prom act -3%.
O=C(N/N=C/c1ccc([N+](=O)[O-])o1)c1ccc2c(c1)OCO2 was read as ELG1 genotoxic -4%, FLuc modulator inconclusive, NPC1 promoter act -11% and Rab9 prom act 13%.
O=c1[nH]c2cccnc2c2ccsc12 was read as ELG1 genotoxic 9%, FLuc modulator -2%, NPC1 promoter act -1% and Rab9 prom act -1%.
`CN1CCN(c2ccc(NC(=O)c3cc4ccccc4o3)cc2)CC1` gave ELG1 genotoxic 10µM*, FLuc modulator 6µM*, NPC1 promoter act 1.6µM* and Rab9 prom act 3.5µM*.
Screening O=C(Nc1ccccc1)c1cc(-c2ccccc2Cl)no1 returned ELG1 genotoxic inconclusive, FLuc modulator 0.76µM*, NPC1 promoter act inconclusive, SMN2 splice enh inconclusive and Rab9 prom act 23%.
For Cc1ccc(-c2cc(C(=O)O)c3cc(Br)ccc3n2)o1 the results were ELG1 genotoxic -4%, FLuc modulator 11µM*, NPC1 promoter act 5%, SMN2 splice enh 19% and Rab9 prom act 4%.
Screening CCOc1ccc2c(c1)C(C)=CC(C)(C)N2S(=O)(=O)c1ccc(NC(C)=O)cc1 returned ELG1 genotoxic inconclusive, FLuc modulator -5%, NPC1 promoter act -16% and Rab9 prom act -22%.
CC(=O)Nc1nc(C)c(-c2csc(Nc3ccc(O)cc3)n2)s1 was read as ELG1 genotoxic 1%, FLuc modulator inconclusive, NPC1 promoter act -7%, SMN2 splice enh 8% and Rab9 prom act -6%.
Screening COc1ccc(C(=O)Nc2cccc(C(=O)N3CCCC3)c2)cc1 returned ELG1 genotoxic inconclusive, FLuc modulator 15µM*, NPC1 promoter act inconclusive, SMN2 splice enh inconclusive and Rab9 prom act 22%.
O=C1CCC(C(=O)Nc2cccc3ccccc23)N1 (configuration not stated) was read as ELG1 genotoxic 3%, FLuc modulator 3%, NPC1 promoter act -2%, SMN2 splice enh 7.9µM* and Rab9 prom act -2%.
